TSHR antagonist – human thyrotropin receptor antagonism; P16473; TSHR-expressing cells, TSH-stimulated cAMP HTRF, 2 h; hits give low values; activity change, negative = inhibition, % at 11.5 µM; actives 0.2% (n = 330,000);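 active = activity change below a set negative limit, meaning inhibition stronger than a set level, cut at about -70% in these data; inconclusive = activity change between two set negative limits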
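Competitive HTRF cAMP read-out (cryptate anti-cAMP antibody, cAMP-d2; 30 min, room temperature) in freshly harvested TSHR cells. Compounds added before TSH at EC80 (4nM final), followed by 2 hours' incubation at 37 deg C.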
gsp antag – antagonists of gsp mutant (McCune-Albright syndrome); Potency, µM (highest dose often 76.9 µM), actives largely listed as inhibitors; gsp-mutant cells, cAMP HTRF, 30 min; actives 0.4% (n = 340,000); calls by dose curve; cell line not stated here;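 also: intracellular cAMP measured with PDE inhibitor Ro 20-1724 present during compound exposure; nearly all actives have a fitted effect of over 65% in size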
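Measurement of cellular cAMP by homogeneous time-resolved fluorescence following a 30 min compound exposure at 37C. The PDE inhibitor […] was present throughout; the assay buffer was DPBS with 0.05% BSA and 0.005% Tween 20.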
RXFP1 ag – activates the human relaxin receptor RXFP1 | Q9HBX9 | HEK293T-RXFP1 cAMP TR-FRET, 30 min; response scale: percent of porcine relaxin response, buffer zero | Potency, µM (highest dose often 57.5 µM), hits mostly activators | actives 0.3% (n = 370,000) | AID 2676; active = well fitted activation curve with a large enough effect; inconclusive = small, poorly fitted or top-dose-only effect; also: nearly all actives have a fitted effect of over 60% in size
Target sequence (Q9HBX9 whole entry, looked up): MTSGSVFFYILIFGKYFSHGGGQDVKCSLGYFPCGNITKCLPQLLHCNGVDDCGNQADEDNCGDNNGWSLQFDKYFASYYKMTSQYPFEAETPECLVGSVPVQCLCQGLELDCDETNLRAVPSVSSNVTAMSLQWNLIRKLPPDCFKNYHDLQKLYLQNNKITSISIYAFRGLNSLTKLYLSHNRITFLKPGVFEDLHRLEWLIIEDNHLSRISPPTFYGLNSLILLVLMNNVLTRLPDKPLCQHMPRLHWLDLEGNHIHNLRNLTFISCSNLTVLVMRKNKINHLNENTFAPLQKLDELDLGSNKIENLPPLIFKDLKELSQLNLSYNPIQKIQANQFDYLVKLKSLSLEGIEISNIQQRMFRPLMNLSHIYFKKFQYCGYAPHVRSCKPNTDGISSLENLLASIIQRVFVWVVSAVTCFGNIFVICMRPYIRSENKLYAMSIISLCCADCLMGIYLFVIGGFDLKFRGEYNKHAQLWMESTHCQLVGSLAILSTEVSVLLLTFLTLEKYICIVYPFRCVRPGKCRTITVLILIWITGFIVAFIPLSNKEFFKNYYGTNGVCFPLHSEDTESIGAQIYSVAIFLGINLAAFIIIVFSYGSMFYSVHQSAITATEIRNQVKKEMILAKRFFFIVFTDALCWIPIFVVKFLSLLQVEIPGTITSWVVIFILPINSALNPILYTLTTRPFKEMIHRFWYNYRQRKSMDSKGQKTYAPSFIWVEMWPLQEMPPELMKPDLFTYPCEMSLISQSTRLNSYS
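HEK293 cells stably expressing RXFP1, treated 30 min at 37C with compounds plus PDE4 inhibitor Ro 20174; cAMP measured by HTRF TR-FRET. Normalized to buffer and 29 nM porcine relaxin; EC50 by Hill fit.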
RXFP1 antag – RXFP1 (human) relaxin receptor antagonism; actives 0.59% (n = 350,000); HEK293-RXFP1, relaxin-stimulated cAMP HTRF, 30 min; hits give low values; activity change, negative = inhibition, % at 57.5 µM;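 active = activity change of -60% or lower, but not beyond a set lower limit; inconclusive = change between -60% and -40%, or beyond the set limit; inactive = change above -40%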
gsp ag – gsp mutant agonism; AID 624287; gsp mutant cells, cAMP HTRF, 30 min; Potency, µM (series often up to 76.9 µM), usual class: activators; actives 0.13% (n = 340,000); active = well fitted activation curve with a large enough effect; inconclusive = small, poorly fitted or top-dose-only effect, or another doubt; inactive = no such curve, though single readings can be large or run the other way; cell line not stated here;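 also: phosphodiesterase inhibitor Ro 20-1724 added with compounds to block cAMP breakdown; nearly all actives have a fitted effect of over 60% in size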
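Cells stably selected in G418 were plated at 2000/well, grown 16-24 hr, then given compounds in DMSO with the PDE inhibitor […] (300 uM solution added) for 30 min at 37C; cAMP was read by HTRF.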
Of the large screens only hits and unclear results are named; the others gave an inactive call. The list is not random: actives were taken first. Their share in the collection is about 1%.

CCOC(=O)c1c(C)[nH]sc1=S	RXFP1 ag 25.1µM
CC1=C/C(=N\OS(=O)(=O)c2ccccc2)C(C(C)C)=CC1=O	TSHR antagonist -84, RXFP1 antag inconclusive
COC(=O)c1c(-c2cccs2)csc1NC(=O)COc1ccc(C(C)(C)C)cc1	none (no result: TSHR antagonist, gsp antag, gsp ag)
O=C(O)c1ccccc1C(=O)Nc1cccc([N+](=O)[O-])c1	none
Cc1ccc(-n2c(Cl)c(Cl)nc(Cl)c2=O)cc1	TSHR antagonist -95.3, RXFP1 antag -102.5
Cc1ccccc1S(=O)Cc1ccc(C(=O)N2CCN(c3cccc(C)c3C)CC2)o1 (stereo not given)	RXFP1 antag -97.8 (no result: TSHR antagonist, gsp antag, gsp ag)
CC(=O)c1ccc(NC(=O)Nc2ccc3c(c2)N(C)C(=O)CS3)cc1	gsp antag 35µM, RXFP1 antag -70, gsp ag inconclusive
O=C(NCCc1ccc(Cl)cc1)C1CCN(S(=O)(=O)c2ccc3[nH]ccc3c2)CC1	none (no result: TSHR antagonist, gsp antag, gsp ag)
Cc1ccc(Cl)cc1N1CCN(C(=O)C2CCN(S(C)(=O)=O)CC2)CC1	none
O=C(Nc1ccc(Cl)c(Cl)c1)Nc1nnc(-c2ccncc2)s1	none
CC1CCCN(C(=O)CSc2c3c(nc4cc(Cl)ccc24)CCCC3)C1 (stereo not given)	none (no result: TSHR antagonist, gsp antag, gsp ag)
COc1nc(Cl)cn(-c2ccc(C)cc2)c1=O	none
CCOc1ncccc1C(=O)OCC(=O)N1CCN(S(=O)(=O)c2ccc(Cl)cc2)CC1	gsp ag 7.9µM
CS(=O)(=O)c1nc(-c2ccccc2)cc(C(F)(F)F)n1	RXFP1 antag -106
Cc1ccc(S(=O)(=O)NCCc2nnc3ccc(SCc4ccc(F)cc4)nn23)cc1	none (no result: TSHR antagonist, gsp antag, gsp ag)
COc1ccc(NC(=O)N2CCC(CN3CCCC3)CC2)c(OC)c1	none (no result: TSHR antagonist, gsp antag, gsp ag)
COc1ccc(NC(=O)Nc2ccc3c(c2)N(C)C(=O)CS3)cc1Cl	gsp antag 50µM, RXFP1 antag inconclusive
CCc1cc2c(=O)c(-c3ccc4c(c3)OCCO4)coc2c(CN2CCCCC2C)c1O (stereo not given)	none
C[n+]1c2n(c3ccccc31)N=C(c1cc(C(C)(C)C)c(O)c(C(C)(C)C)c1)CS2	RXFP1 antag -85
CCS(=O)(=O)c1ncc(Cl)c(C(=O)NCc2ccccc2)n1	RXFP1 antag inconclusive (no result: TSHR antagonist, gsp antag, gsp ag)
Cc1c(C#N)c2ncn(Cc3ccccn3)c(=O)c2n1-c1ccccc1	gsp antag 28.2µM
CCN(CC)c1ccc(/C=C2\SC(=O)N(C(C)C)C2=O)o1	RXFP1 antag -82.5
C=CC(=O)N1C/C(=C/c2ccc(Cl)cc2)C(=O)/C(=C\c2ccc(Cl)cc2)C1	RXFP1 antag -67.2 (no result: TSHR antagonist, RXFP1 ag)
COc1ccc(NC(=O)Nc2ccc3c(c2)N(C)C(=O)CS3)cc1OC	none (no result: RXFP1 antag)
COc1cccc(N2CCN(C(=O)CN3CCSc4ccccc43)CC2)c1	none (no result: TSHR antagonist, gsp antag, RXFP1 antag, gsp ag)
Cc1ccc(C)c(SCC(=O)Nc2cccc(S(=O)(=O)N3CCOCC3)c2)c1	none
O=C(NCc1ccc2c(c1)OCO2)c1nc(S(=O)(=O)Cc2ccccc2)ncc1Cl	none
COc1ccccc1N(CC(=O)N1CCC(C)CC1)S(=O)(=O)c1ccc(C)cc1	none (no result: TSHR antagonist, gsp antag, RXFP1 antag, gsp ag)
Cc1cc(=O)n(Cc2ccc(F)cc2Cl)c2c1c(C)nn2C	none (no result: TSHR antagonist, gsp antag, gsp ag)
CCN(Cc1ccc2c(c1)OCO2)C(=O)CSc1nc(C)nc2sc(C)c(C)c12	gsp antag 40µM
COc1ccccc1N1CCN(c2ncnc3c2c(-c2ccccc2)cn3-c2cccc(C)c2)CC1	none (no result: TSHR antagonist, gsp antag, gsp ag)
Cn1c(-c2ccc([N+](=O)[O-])cc2)nc2ccccc21	RXFP1 ag inconclusive, gsp ag 2.2µM
CC1CCN(S(=O)(=O)c2ccc3nc(NCc4ccccc4)ccc3c2)CC1	none (no result: TSHR antagonist, gsp antag, gsp ag)
O=C(Nc1nc2cc3c(cc2s1)OCO3)C1CCCCC1	none
CC(C)(C)c1ccc(OCc2ccc(C(=O)Nc3cccnc3)o2)cc1	gsp antag inconclusive, RXFP1 antag -64, gsp ag inconclusive
C[C@@H](NC(=O)[C@@H]1Cc2ccccc2CN1)C(=O)NC1CCCCC1	TSHR antagonist -133.8
COc1ccc(OC)c(CN2CCCCCC2)c1	RXFP1 antag -119.5

Bioassay records from PubChem.
